The text below walks through data of PubChem BioAssay (NCATS).

The source made the active and inactive calls. Calls follow the shape of the full dose curve.

The assay is described as follows: qHTS drug screen for cell cycle checkpoint inhibitors in PARPi-resistant BRCA-mutant ovarian cancer cell lines. (AID 1963452). The settings on record: PEO1/OlaR viability, CellTiter-Glo luminescence, 96 h; for Z-AUC: stronger effect = lower value. In outline: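 PEO1, PEO4 and PEO1/OlaR ovarian cancer cells, 600 per well, exposed 96 h at 37C to a dilution series. Viability read by CellTiter-Glo luminescence, normalized to DMSO and empty wells; activity summarized as Z-AUC.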
For orientation: qHTS replaces the single test concentration by a dilution series.

Where [1] appears, read: measured here: PEO1 parental Z-AUC.
Potency is read from the fitted curve at half-maximal effect.

On to `O=C(Oc1ccc([N+](=O)[O-])cc1)N1CCN(Cc2cccc(Oc3ccccc3)c2)CC1`, for which the Z-AUC is 1.13 (inactive). For the same compound, under setting [1], the Z-AUC turned out to be 1.12. Besides, the Z-AUC (measured here: PEO4 Z-AUC) amounted to 1.4.

`N=c1c2c(-c3ccccc3)c(-c3ccccc3)n(Cc3ccccc3)c2ncn1C1CCC(O)CC1` (stereo not drawn): the Z-AUC is 0.292 (inactive). The Z-AUC under setting [1] is -0.41. Moreover, the Z-AUC (measured here: PEO4 Z-AUC) is -0.216.

In the case of `O=S(=O)(CC1CS1)c1ccc(Oc2ccccc2)cc1` (stereo not drawn), the Z-AUC is 1.02 (inactive). Also, under setting [1], the Z-AUC turned out to be 1.86. Besides, where the note is “measured here: PEO4 Z-AUC”, the Z-AUC was found to be 1.74.

`C[C@](O)(COc1ccc(C#N)cc1)C(=O)Nc1ccc(C#N)c(C(F)(F)F)c1`: the Z-AUC is 0.66 (inactive). Further, the Z-AUC under setting [1] turned out to be 0.716. For the same compound, the Z-AUC (measured here: PEO4 Z-AUC) was found to be 0.592.

For `CCCN1CCO[C@@H]2c3cc(O)ccc3OC[C@H]21`, the Z-AUC is 0.538 (inactive). Besides, under setting [1], the Z-AUC was found to be 0.85. For the same compound, under “measured here: PEO4 Z-AUC”, the Z-AUC amounted to 0.552.

Consider `CCN(CC)C(=O)c1ccc(C2=CC3(CCNCC3)Oc3cccc(O)c32)cc1`, for which the Z-AUC was -0.151 (inactive). Further, the Z-AUC under setting [1] is 0.834. Further, the Z-AUC (measured here: PEO4 Z-AUC) was 0.745.

`O=c1[nH]c2ccccc2n1C1CCN(Cc2ccc(-c3[nH]c4cc5ncnc5cc4nc3-c3ccccc3)cc2)CC1`: the Z-AUC is -0.823 (inactive). Further, the Z-AUC under setting [1] was -0.392. Besides, the Z-AUC (measured here: PEO4 Z-AUC) is -0.582.

For the compound `Clc1ccccc1C(c1ccccc1)(c1ccccc1)n1cccn1`, the Z-AUC was 0.364 (inactive). For the same compound, the Z-AUC under setting [1] turned out to be 0.863. Moreover, the Z-AUC (measured here: PEO4 Z-AUC) came out at 1.14.

As to `COc1ccc(N(C(=O)Oc2c(C)cccc2C)c2ccnc(Nc3ccc(N4CCN(C)CC4)cc3)n2)c(OC)c1`, the Z-AUC was -0.241 (inactive). The Z-AUC under setting [1] was determined as 0.364. For the same compound, where the note is “measured here: PEO4 Z-AUC”, the Z-AUC was 0.481.

`C/C=C(/C)C(=O)O[C@H]1C(C)=C2[C@H]([C@@H]1OC(=O)CCCCCCC)[C@@](C)(OC(C)=O)C[C@H](OC(=O)CCC)[C@@]1(O)[C@H]2OC(=O)[C@@]1(C)O`: the Potency is 9.8 nM (active). The Z-AUC under setting [1] is -2.42. Also, the Z-AUC (measured here: PEO4 Z-AUC) was -2.66.

In the case of `CCCCCC[C@H]1C(=O)O[C@H](C)[C@H](NC(=O)c2cccc(NC=O)c2O)C(=O)O[C@@H](C)[C@@H]1OC(=O)CC(C)C`, the Z-AUC was -1.4 (inactive). For the same compound, under setting [1], the Z-AUC was -1.96. In addition, under “measured here: PEO4 Z-AUC”, the Z-AUC was -1.72.

For the compound `O=c1[nH]c2ccc(Cl)cc2c(N[C@@H]2CN3CCC2CC3)c1-c1nc2ccccc2[nH]1`, the Z-AUC was -1.21 (inactive). Besides, the Z-AUC under setting [1] was -1.35. Further, the Z-AUC (measured here: PEO4 Z-AUC) is -1.24.

For the compound `O=C(N[C@H]1CN2CCC1CC2)c1ccc(Cl)cc1`, the Z-AUC was -0.714 (inactive). Moreover, the Z-AUC under setting [1] was determined as 0.355. Also, the Z-AUC (measured here: PEO4 Z-AUC) was -0.659.

For `COCC1(CO)C(=O)C2CCN1CC2` (stereo not drawn), the Z-AUC was 0.503 (inactive). The Z-AUC under setting [1] was 0.336. The Z-AUC (measured here: PEO4 Z-AUC) was 0.128.

With `O=S(=O)(F)Cc1ccccc1`, the Z-AUC was -0.434 (inactive). Further, the Z-AUC under setting [1] is -0.355. The Z-AUC (measured here: PEO4 Z-AUC) is 0.278.

Consider `Cc1c(C(=O)Nc2cccc(C(F)(F)F)c2)cc(-c2ccccc2)n1CCCN1CCOCC1`, for which the Z-AUC is -1.03 (inactive). Also, under setting [1], the Z-AUC was -0.727. Also, the Z-AUC (measured here: PEO4 Z-AUC) is -1.05.

On to `CSCC[C@@H](NC(=O)[C@@H](Cc1ccccc1)NC(=O)CNC(=O)CNC(=O)[C@@H](N)Cc1ccc(O)cc1)C(=O)O`, for which the Z-AUC was 1.29 (inactive). Under setting [1], the Z-AUC came to 1.17. The Z-AUC (measured here: PEO4 Z-AUC) worked out at 1.05.

Consider `CCOC(=O)c1c(C(C#N)=CN)c2ccc(Cl)c(Cl)c2n1C`, for which the Z-AUC was 0.895 (inactive). Besides, the Z-AUC under setting [1] worked out at 0.557. The Z-AUC (measured here: PEO4 Z-AUC) turned out to be 0.414.

`COC1=C[C@@H]2[C@@H]3Cc4ccc(OC)c(O)c4[C@]2(CCN3C)CC1=O`: the Z-AUC is 0.716 (inactive). Besides, under setting [1], the Z-AUC amounted to 0.742. In addition, the Z-AUC (measured here: PEO4 Z-AUC) was found to be 0.886.

Take `CC(C)[C@H]1C(=O)N[C@H](CO)Cc2c[nH]c3cccc(c23)N1C`: the Z-AUC was 0.277 (inactive). Moreover, the Z-AUC under setting [1] is -0.654. For the same compound, the Z-AUC (measured here: PEO4 Z-AUC) was -0.578.

As to `CC1(N2CCC(n3c([C@@H]4CCCNC4)nc4ccccc43)CC2)CCCCCCC1`, the Z-AUC was 1.01 (inactive). Moreover, the Z-AUC under setting [1] is 0.227. Moreover, where the note is “measured here: PEO4 Z-AUC”, the Z-AUC worked out at 0.462.

`CC(C)(C)c1cc(C=C(C#N)C#N)cc(Br)c1O`: the Z-AUC was 1.28 (inactive). The Z-AUC under setting [1] is 1.11. The Z-AUC (measured here: PEO4 Z-AUC) was 0.988.

As for `Cc1ccccc1-n1c(Cn2ncc3c(N)ncnc32)nc2cccc(C)c2c1=O`, the Z-AUC is -0.794 (inactive). Moreover, the Z-AUC under setting [1] is -0.62. The Z-AUC (measured here: PEO4 Z-AUC) is -0.742.

Take `Cc1[nH]nc2ccc(-c3cncc(OC[C@@H](N)Cc4c[nH]c5ccccc45)c3)cc12`: the Z-AUC is -2.34 (inactive). Moreover, under setting [1], the Z-AUC was -1.86. Moreover, the Z-AUC (measured here: PEO4 Z-AUC) is -2.37.

As for `CCOC(=O)Nc1ccc(NCc2ccc(F)cc2)cc1N`, the Z-AUC is -0.328 (inactive). Besides, the Z-AUC under setting [1] is 0.0556. Besides, the Z-AUC (measured here: PEO4 Z-AUC) is 0.397.

Turning to `CCNC(=O)C[C@@H]1N=C(c2ccc(Cl)cc2)c2cc(OC)ccc2-n2c(C)nnc21`, the Z-AUC was -0.661 (inactive). For the same compound, the Z-AUC under setting [1] is -0.0106. Also, where the note is “measured here: PEO4 Z-AUC”, the Z-AUC is -0.343.
